Screening results as filed in PubChem BioAssay.
ELG1 genotox – genotoxicity induction in ELG1-luciferase HEK293T cells; HEK293T ELG1-luciferase reporter, luminescence, 16 h; Potency, µM (series often up to 46 µM), inactives show top-dose activity change, positive = activation, hits mostly activators; 330,000 compounds, 1.3% hits; AID 504466; further: % of control where 0% means no effect; nearly all actives have a fitted effect of over 60% in size
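HEK293T cells expressing luciferase-tagged ELG1 were exposed to compound or DMSO vehicle for 16 hr at 37 °C and 5% CO2. Luciferase activity was then measured with ONE-Glo after 30 min at room temperature.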
Luc counter – counter-screen: inhibitors of Kinase-Glo firefly luciferase. Q27757. Kinase-Glo luciferase, ATP luminescence, 8 min. Potency, µM (highest dose often 38.3 µM), for the others: at the top dose activity change, negative = inhibition, actives largely listed as inhibitors. 200,000 compounds, 0.28% hits. AID 1379; further: on the % scale 0 is the no-effect control and ±100 the full control effect; nearly all actives have a fitted effect of over 60% in size
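Inhibition of Kinase-Glo luciferase light generation was assessed at 10 uM ATP in pH 7.2 imidazole buffer, with luminescence measured after eight minutes at ambient temperature.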
NPC1 prom act – activates the NPC1 promoter | Huh7 NPC1 promoter luciferase reporter, 24 h | Potency, µM (titrated, usually from 9.22 µM), for the others: at the highest dose activation, usual class: activators | 320,000 compounds, 2.4% hits; further: % of control where 0% means no effect; nearly all actives have a fitted effect of over 60% in size
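Compounds in DMSO were transferred onto Huh7 NPC1-luciferase reporter cells pre-incubated 2 h; after 24 h at 37 °C, Amplite reagent was dispensed and luminescence recorded 10 min later.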
FLuc modulator – inhibits or activates purified firefly luciferase, miR-21 counter-screen | Potency, µM (doses to about 57.5 µM), without a hit: at the highest dose activity change, negative = inhibition, most hits filed as inhibitors | 360,000 compounds, 6.9% hits | purified FLuc, Km substrates, luminescence inhibition;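 further: plate controls were vehicle for no effect and reference inhibitor for full effect; nearly all actives have a fitted effect of over 55% in size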
Target sequence (P08659 whole entry, looked up): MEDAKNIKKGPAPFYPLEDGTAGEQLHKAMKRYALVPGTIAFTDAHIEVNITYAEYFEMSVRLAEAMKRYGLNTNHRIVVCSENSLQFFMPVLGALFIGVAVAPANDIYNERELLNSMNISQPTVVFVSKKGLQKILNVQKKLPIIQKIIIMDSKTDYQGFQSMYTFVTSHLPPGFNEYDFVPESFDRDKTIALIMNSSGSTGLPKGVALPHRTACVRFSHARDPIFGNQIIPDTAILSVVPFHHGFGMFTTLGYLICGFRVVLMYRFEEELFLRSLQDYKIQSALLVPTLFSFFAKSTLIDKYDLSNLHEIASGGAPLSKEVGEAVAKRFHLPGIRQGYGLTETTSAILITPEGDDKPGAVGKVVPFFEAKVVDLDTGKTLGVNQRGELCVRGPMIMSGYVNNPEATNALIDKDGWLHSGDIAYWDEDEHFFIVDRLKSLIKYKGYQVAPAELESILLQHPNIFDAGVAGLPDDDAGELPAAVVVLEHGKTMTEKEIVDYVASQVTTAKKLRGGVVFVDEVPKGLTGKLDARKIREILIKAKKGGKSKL
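Purified P. pyralis luciferase, 10 nM final, with Km-level 10 uM D-luciferin and 10 uM ATP in 50 mM Tris acetate pH 7.5, 10 mM Mg acetate, 0.01% Tween-20, 0.05% BSA; 6-point qHTS titration about 60 µM downward; luminescence read.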
Rab9 prom act – activates the Rab9 promoter; Huh7 Rab9 promoter-luciferase reporter, luminescence, 24 h; Potency, µM (titrated, usually from 9.22 µM), for the others: at the highest dose activation, negative = inhibition, hits mostly activators; 320,000 compounds, 2.8% hits; further: % of control where 0% means no effect; nearly all actives have a fitted effect of over 60% in size
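Using Huh7 cells stably transfected with Rab9 promoter–luciferase, compounds were incubated 24 h at 37 °C, 5% CO2; luciferase luminescence was read 10 min after reagent addition.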
SMN2 splice enh – enhancers of SMN2 splice variant expression | HEK293 SMN2-luciferase splicing reporter, luminescence, 30-36 h | 210,000 compounds, 2.8% hits | Potency, µM (titrated, usually from 46.1 µM), for the others: at the highest dose activity change, positive = activation, actives largely listed as activators; further: % of control where 0% means no effect; nearly all actives have a fitted effect of over 55% in size
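HEK293 cells carry an SMN2 […]–luciferase reporter in which exon 7 inclusion puts luciferase in frame. Cells were plated 10-12 h before compound addition, then incubated 30-36 h at 37C. ONE-Glo luminescence was read; sodium butyrate at 4.5 mM final served as control.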
* marks the source's active call; other numbers are inactive results; [ ] = another dose, or the depositor's remark. Rows were chosen to be rich in hits. Some 7.5% of all compounds tested hit in one or more screens of this group. The call rests on the fitted dose curve; in most records, active means well fitted curve in the direction sought with a large enough effect; inconclusive means small, poorly fitted or top-dose-only effect, or another doubt; inactive means no such curve, though single readings can be large; an effect the other way counts as inactive or inconclusive. Potency means the concentration at half of the fitted maximal effect.

Screening CC1CCCN(C(=O)COC(=O)c2n[nH]c3ccccc23)C1 (centres undefined) returned ELG1 genotox 23µM*, Luc counter -3%, NPC1 prom act inconclusive, FLuc modulator 17µM*, Rab9 prom act inconclusive and SMN2 splice enh 26%.
O=C(COc1ccc(F)cc1)Nc1nccs1 was read as ELG1 genotox inconclusive, Luc counter inconclusive, NPC1 prom act 2µM*, FLuc modulator 7.6µM*, Rab9 prom act 1µM* and SMN2 splice enh 11µM*.
`COc1ccc(-c2nsc(SCC(=O)Nc3cc(C)on3)n2)cc1` gave ELG1 genotox inconclusive, Luc counter 1%, NPC1 prom act 1%, FLuc modulator 2%, Rab9 prom act 12% and SMN2 splice enh -4%.
Screening Cc1cnc(NC(=O)CCCNC(=O)c2ccc(Cl)cc2)s1 returned ELG1 genotox inconclusive, NPC1 prom act 26%, FLuc modulator 8.5µM* and Rab9 prom act inconclusive.
Screening CCCCn1c(N)c(N(CC(C)C)C(=O)CC2OC(=O)c3ccccc32)c(=O)[nH]c1=O (centres undefined) returned ELG1 genotox 3%, NPC1 prom act -2%, FLuc modulator 2% and Rab9 prom act -1%.
`COc1cc(OC)cc(C(=O)O/N=C(\N)c2cccc(C)c2)c1` gave ELG1 genotox 0%, NPC1 prom act inconclusive, FLuc modulator 24µM* and Rab9 prom act inconclusive.
Cc1cccc(NC(=O)CSc2cn(CC(=O)N3CCCC3)c3ccccc23)c1C was read as FLuc modulator -9%.
`O=C(NC(=S)Nc1nc2c(s1)CCCC2)c1ccccc1` gave ELG1 genotox 5.2µM*, Luc counter -6%, NPC1 prom act 4µM*, FLuc modulator 3.4µM*, Rab9 prom act inconclusive and SMN2 splice enh 2µM*.
`CCCN[C@@H](C)C(=O)Nc1c(C)csc1C(=O)OC` gave Luc counter -1%[17.1 µM] and SMN2 splice enh 3%[20.6 µM].
Screening Cc1cc(-c2ccccc2)nc(N/N=C/c2ccc(O)cc2O)n1 returned ELG1 genotox 0%, NPC1 prom act 3%, FLuc modulator inconclusive and Rab9 prom act 4%.
COc1cc(NC(=S)Nc2ccc3c(c2)OCCO3)cc(OC)c1OC was read as ELG1 genotox 11%, NPC1 prom act 5%, FLuc modulator -19% and Rab9 prom act 14%.
For Cc1cccc(CN2C(=O)CSc3ccc(C(=O)NC4CC4)cc32)c1 the results were ELG1 genotox -1%, NPC1 prom act -6%, FLuc modulator 0% and Rab9 prom act -4%.
`CSc1ccc(/C=C/c2nc3ccccc3n2S(=O)(=O)c2ccc(Br)cc2)cc1` gave FLuc modulator 0.043µM* and SMN2 splice enh 0.5µM*.
COc1ccc(Nc2nnc(SCC(=O)NC3CC3)s2)cc1 was read as ELG1 genotox 5%, NPC1 prom act -4%, FLuc modulator 19µM* and Rab9 prom act -3%.
CN(C)c1ccc(/C=N/NC(=O)c2cccc(N3CCCC3=O)c2)cc1 was read as ELG1 genotox 9%, Luc counter -8%, NPC1 prom act 4%, FLuc modulator 11µM*, Rab9 prom act 15% and SMN2 splice enh 4%.
Screening Cc1ccc(-n2ncc3c(Nc4cccc(C)c4C)ncnc32)cc1 returned FLuc modulator 8.5µM*.
`Cc1nc2c(C)cccn2c(=O)c1NC(=O)c1ccc2c(c1)OCO2` gave ELG1 genotox -1%, NPC1 prom act 1%, FLuc modulator 2% and Rab9 prom act 3%.
COC(=O)c1ccc(C(=O)Nc2nc3cc(N)c(C)cc3s2)cc1 was read as ELG1 genotox 2%, NPC1 prom act 2%, FLuc modulator -11% and Rab9 prom act -4%.
For CC(=Nc1ccc(C)c(C)c1)C1=C(O)CSC1=O the results were ELG1 genotox 18µM*, Luc counter -11%, NPC1 prom act 21%, FLuc modulator 11µM*, Rab9 prom act inconclusive and SMN2 splice enh inconclusive.
`CCSc1nnc(NC(=O)c2cc3c(s2)CCCC3)s1` gave ELG1 genotox 7%, Luc counter -2%, NPC1 prom act 2.5µM*, FLuc modulator inconclusive, Rab9 prom act 1.6µM* and SMN2 splice enh inconclusive.
`CCc1ccc(OCCCC(=O)Nc2ccc(N3CCCCC3)cc2)cc1` gave ELG1 genotox -1%, Luc counter -1%, NPC1 prom act -3%, FLuc modulator -1%, Rab9 prom act -1% and SMN2 splice enh -22%.
`COc1ccc(NN=Nc2ccc([N+](=O)[O-])cc2)cc1` gave ELG1 genotox inconclusive, NPC1 prom act inconclusive, FLuc modulator 2.4µM* and Rab9 prom act 3.5µM*.
CCOc1ccc2nc(NC(=O)Nc3cccs3)sc2c1 was read as ELG1 genotox 2.6µM*, Luc counter -5%, NPC1 prom act inconclusive, FLuc modulator 0.76µM*, Rab9 prom act 1.6µM* and SMN2 splice enh 2.8µM*.
`OCC[C@H]1C[C@H](O)[C@@H](O)[C@@]2(OCCCc3ccccc32)O1` gave ELG1 genotox -6%, NPC1 prom act -2%, FLuc modulator 3% and Rab9 prom act 3%.
Screening Nc1ccc2oc(C3CCCCC3)nc2c1 returned ELG1 genotox inconclusive, Luc counter -3%, NPC1 prom act inconclusive, FLuc modulator 24µM*, Rab9 prom act inconclusive and SMN2 splice enh 11µM*.
For Cc1nn2c(N)c(-c3ccccc3)cnc2c1-c1ccccc1 the results were ELG1 genotox inconclusive, NPC1 prom act 2.2µM*, FLuc modulator 0.95µM* and Rab9 prom act 1.6µM*.
For COc1cccc(CN2CCNC(=O)C2CC(=O)NCC(C)(C)N2CCOCC2)c1OC (centres undefined) the results were ELG1 genotox -1%, NPC1 prom act 0%, FLuc modulator -1% and Rab9 prom act -4%.
Screening Cc1ccc(Cn2ccnc2C(=O)Nc2ccccc2)cc1 returned ELG1 genotox inconclusive, Luc counter 1%, NPC1 prom act 4µM*, FLuc modulator 7.6µM*, Rab9 prom act 1.6µM* and SMN2 splice enh 16µM*.
Screening COc1ccc(C(=O)CN2C(=O)COc3ccccc32)cc1 returned ELG1 genotox 6%, Luc counter 0%, NPC1 prom act -6%, FLuc modulator 2% and Rab9 prom act -2%.
